Molecules are shown by their SMILES. Results filed as inconclusive are left out. Activity calls are given as the source filed them. The calls were made as follows: active = hit-call score of the fitted dose curve at least 0.9, where 1 is the maximum; inconclusive = response in the unintended direction; inactive = score below 0.9.

For orientation: AC50 means the concentration giving half of the maximal activity seen.

Sequence of Estrogen receptor (Homo sapiens) (P03372 whole entry, looked up): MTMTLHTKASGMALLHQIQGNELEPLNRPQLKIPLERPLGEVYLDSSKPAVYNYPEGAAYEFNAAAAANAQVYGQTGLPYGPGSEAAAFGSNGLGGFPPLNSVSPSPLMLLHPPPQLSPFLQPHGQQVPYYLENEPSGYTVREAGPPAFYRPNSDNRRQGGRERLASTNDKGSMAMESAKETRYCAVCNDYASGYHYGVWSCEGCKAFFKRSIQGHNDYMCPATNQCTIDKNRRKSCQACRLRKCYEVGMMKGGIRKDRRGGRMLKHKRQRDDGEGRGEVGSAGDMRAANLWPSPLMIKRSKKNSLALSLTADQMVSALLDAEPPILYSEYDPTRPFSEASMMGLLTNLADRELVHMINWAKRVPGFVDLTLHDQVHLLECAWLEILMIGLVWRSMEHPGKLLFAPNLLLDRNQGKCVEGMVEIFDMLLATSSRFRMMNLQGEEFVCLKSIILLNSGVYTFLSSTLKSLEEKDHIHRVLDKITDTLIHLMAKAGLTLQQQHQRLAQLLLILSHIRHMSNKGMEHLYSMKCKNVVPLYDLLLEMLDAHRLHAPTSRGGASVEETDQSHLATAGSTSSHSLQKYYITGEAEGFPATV

For this test, the target named is Estrogen receptor (Homo sapiens) (UniProt P03372). Put plainly: CCTE_Deisenroth_AIME_384WELL_LUC_Active: CCTE's 384-well Estrogen Receptor Transactivation Assay with AIME metabolic competence (ERTA luciferase; metabolism positive), Deisenroth Lab (AID 2284030). Here is the method:
CCTE_Deisenroth_AIME_384WELL (AIME metabolism assay) is a cell-based, single-readout assay that uses VM7Luc4E2, a human mammary gland/breast cell line, with measurements taken at 24 hour after chemical dosing in a 384-well plate.CCTE_Deisenroth_AIME_384WELL_LUC_Active is one of four assay components measured or calculated from the CCTE_Deisenroth_AIME_384WELL assay. It is designed to make measurements of luciferase induction, a form of inducible reporter, as detected with bioluminescence signals by luciferase-coupled ATP quantitation technology.CCTE_Deisenroth_AIME_384WELL_LUC_Active is a component of the CCTE_Deisenroth_AIME_384WELL assay that measures the effect of retroftting the VM7Luc ERTA assay with the Alginate Immobolization of Metabolic Enzymes (AIME) metabolism method. AIME is optimized to impart phase I hepatic metabolism using phenobarbital/beta-naphthoflavone induced hepatic S9 from male Sprague Dawley rats. Parent chemicals are incubated for 2 hours in the AIME assay prior to transfer to the VM7Luc ERTA assay plate. […] This endpoint evaluates reporter induction in metabolism positive mode. Using a type of inducible reporter in VM7Luc cells, gain-of-signal activity can be used to understand changes in the reporter gene as they relate to xenobiotic metabolism and the gene ESR1. This assay endpoint, CCTE_Deisenroth_AIME_384WELL_LUC_Active, was analyzed in the positive analysis fitting direction relative to 17beta-estradiol as the positive control in the ERTA assay. To generalize the intended target to other relatable targets, this assay endpoint is annotated to the nuclear receptor intended target family, where the subfamily is steroidal.
The AIME procedure consists of a preparative "pre-stamping" step using a barium chloride/poly-L-lysine (PLL) solution followed by "stamping" the lid in alginate-hepatic S9 (metabolism positive) or alginate-water (metabolism negative) to form microspheres. Once stamping is completed, the AIME lids are placed in duplicate microplates (metabolism positive or negative) containing chemical solutions and incubated for two hours to facilitate metabolic reactions. The conditioned medium, containing parent chemical or metabolites, is then transferred to the cell-based VM7Luc Estrogen Receptor Transactivation Assay (ERTA) for 24 hours. A typical experimental design tests a 10-point concentration series (0.002 - 200 uM) for 8 compounds (96-well format)1 or 32 compounds (384-well format)2 in single technical replicate. AIME assay controls include trans-stilbene (bioactivated control) and ethylparaben (bioinactivated control). ERTA assay plate controls include 17-beta estradiol (positive control) and DMSO (solvent control). Experiments typically comprise a minimum of four experimental replicates (n=4).
`OCCC(F)(F)C(F)(F)C(F)(F)C(F)(F)C(F)(F)C(F)(F)C(F)(F)C(F)(F)F`: the result was inactive.
Same read-out and setting: under `CCCCCCC(=O)O` stands “inactive”; under `CCCCCCCCC(=O)O`, “inactive”; under `COCC(C)OCC(C)O` (configuration not stated), “inactive”.
As to `c1ccc2cc3c(ccc4ccccc43)cc2c1`, the concentration at half-maximal activity (AC50) is 53.8 µM (active).
With `CCCCOCCO`, the call was inactive.
Regarding `CC#C[C@]1(O)CC[C@H]2[C@@H]3CCC4=CC(=O)CCC4=C3[C@@H](c3ccc(N(C)C)cc3)C[C@@]21C`, the result was inactive.
On the same count and under the same terms, under `COC(=O)CCCCC(=O)OC` stands “inactive”.
Same read-out and setting: under `OCCC(F)(F)C(F)(F)C(F)(F)C(F)(F)C(F)(F)C(F)(F)F` stands “inactive”.
Regarding `O=C(O)c1ccccc1C(c1ccc(O)cc1)c1ccc(O)cc1`, the AC50 was 123 µM (active).
In the case of `OC1CCCCC1`, the molecule was classed as inactive.
Consider `CCCCC(CC)COC(=O)CCCCC(=O)OCc1ccccc1` (configuration not stated), for which the molecule was called inactive.
Same read-out and setting: under `Cc1ccc(S(=O)(=O)O)c(C)c1` stands “inactive”; under `N#C[C@@H]1CC(F)(F)CN1C(=O)CNC1CC2CCC(C1)N2c1ncccn1` (some centres not stated), “inactive”; under `CN1CCC[C@H]1c1cccnc1`, “inactive”.
On to `CCCCCCCCCCCCCCCS(=O)(=O)Oc1ccccc1`, for which the AC50 was 19.5 µM (active).
For `ClC1=C(Cl)C(Cl)(Cl)C(Cl)=C1Cl`, the molecule was called inactive.

For the origin of these results see PubChem BioAssay (EPA / NIEHS).
